Laboratory results published in PubChem BioAssay (Tox21).
Inconclusive results are not listed. Values without a mark were called inactive. Active and inactive are the calls of the source. Calls follow the shape of the dose curve; as a rule, active = well fitted inhibition curve with a large enough effect in the repeat runs; inconclusive = weak or mixed curves; inactive = flat fitted curve, though single readings scatter.

Target: Luciferin 4-monooxygenase (Photinus pyralis) (UniProt P08659)
Test: qHTS assay to identify small molecule inhibitors of firefly luciferase (AID 1224835); also: nearly all actives have a fitted effect of over 25% in size
Conditions: purified P. pyralis luciferase, luminescence inhibition; series mostly up to 52.9 µM; activity change, negative = inhibition: at the top concentration
Source text: U.S. Tox21 Program National Center for Advancing Translational Sciences [NCATS] NIH Chemical Genomics Center [NCGC] U.S. Environmental Protection Agency [EPA] National Institutes of Environmental Health Sciences [NIEHS] National Toxicology Program [NTP] U.S. Food and Drug Administration [FDA] Tox21 Assay Overview: Firefly (Photinus pyralis) luciferase is one of the most commonly used transcriptional reporters. Firefly luciferase reporter-gene assays are generally considered one of the most sensitive assay types (Wood, 1995; Wood, 1998). However, it was initially observed, in 1991, by Thompson et al., that compounds that resemble the substrates of firefly luciferase (FLuc) can act as competitive inhibitors of the enzyme, and that these compounds, upon interaction with luciferase in the cell, can actually stabilize the protein and increase its half-life. Previous profiling work by other groups to determine the prevalence of compounds that affect FLuc enzymatic activity (PubChem AID 411) identified that ~3% of the MLSMR library (then at ~72K) inhibited FLuc. […] Thus the Tox21 10K library is profiled for activity against FLuc using a biochemical assay of purified FLuc and KM concentrations of FLuc substrates (D-luciferin and ATP).
These assay plates were then treated with 23nL of compound or DMSO using a Kalypsys pin tool, which allows for delivery of a 6-point interplate titration of each compound to the assay plate (quantitative HTS.) 1 uL of firefly luciferase mix (containing 50 mM Tris acetate, pH 7.6, 0.04 uM P. pyralis luciferase, 0.01% Tween, 0.05% BSA and dH2O) was then delivered by FRD to each well. Luciferase activity was then measured using a ViewLux CCD imager.
% is scaled to controls: 0 for no effect and ±100 for the full control effect; potency is read from the fitted curve at half-maximal effect.

Chain of Luciferin 4-monooxygenase (Photinus pyralis) (P08659 whole entry, looked up): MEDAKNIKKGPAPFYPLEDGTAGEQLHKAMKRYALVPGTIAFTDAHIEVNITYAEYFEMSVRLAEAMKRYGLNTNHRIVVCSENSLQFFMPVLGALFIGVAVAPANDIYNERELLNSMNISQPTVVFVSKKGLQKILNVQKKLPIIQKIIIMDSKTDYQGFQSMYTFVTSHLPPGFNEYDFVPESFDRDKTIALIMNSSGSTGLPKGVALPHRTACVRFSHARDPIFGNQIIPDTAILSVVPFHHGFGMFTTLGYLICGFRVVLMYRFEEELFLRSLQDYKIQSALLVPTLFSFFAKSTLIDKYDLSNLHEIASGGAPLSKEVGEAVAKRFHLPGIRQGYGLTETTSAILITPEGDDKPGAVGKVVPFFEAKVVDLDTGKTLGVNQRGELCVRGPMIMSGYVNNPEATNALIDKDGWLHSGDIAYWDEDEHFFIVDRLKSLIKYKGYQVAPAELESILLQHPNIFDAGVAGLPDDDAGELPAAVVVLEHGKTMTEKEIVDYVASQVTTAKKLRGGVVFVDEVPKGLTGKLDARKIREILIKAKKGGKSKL

Structure (SMILES) | activity change, negative = inhibition | Potency
CCC1(CO)COCOC1 | 2.79% [at 115 µM] | –
COc1ccccc1Oc1c(NS(=O)(=O)c2ccc(C(C)(C)C)cc2)nc(-c2ncccn2)nc1OCCO | 4.03% | –
C[C@@H]1CN(CCCn2c3ccccc3c3ccccc32)C[C@H](C)N1 | 3.4% | –
COC(=O)CS | 1.38% [at 115 µM] | –
O=C1NC(=O)c2cc([N+](=O)[O-])ccc21 | 6.85% [at 115 µM] | –
C=C(C)[C@@H]1CCC2=CCC[C@@H](C)[C@]2(C)C1 | 0.643% [at 115 µM] | –
CC(C)(C)C(=O)C(=O)O | 0.624% [at 115 µM] | –
CCC(C)(C)OC | 0.174% [at 115 µM] | –
O=C1c2ccccc2C(=O)N1CCc1noc(-c2ccc(CN3CCCCCC3)s2)n1 | 0.16% [at 115 µM] | –
CC1(C)O[C@@H]2C[C@H]3[C@@H]4C[C@H](F)C5=CC(=O)C=C[C@]5(C)[C@H]4[C@@H](O)C[C@]3(C)[C@]2(C(=O)CO)O1 | -3.1% | –
COc1cc(Nc2c(C#N)cnc3cc(OCCCN4CCN(C)CC4)c(OC)cc23)c(Cl)cc1Cl | -0.401% | –
c1ccc2sc(SN(C3CCCCC3)C3CCCCC3)nc2c1 | 0.267% [at 115 µM] | –
C[C@@]12CCC[C@H]1[C@@H]1CC[C@H]3C[C@@H](O)CC[C@]3(C)[C@H]1CC2 | 1.59% | –
CCCCN1CCCC1C(=O)Nc1c(C)cc(C)cc1C (stereo not given) | -5.05% | –
Oc1cccc(O)c1O | -1.69% [at 115 µM] | –
Cc1ccccc1S | 0.151% | –
CC(O)c1ccccc1 (stereo not given) | -1.5% [at 115 µM] | –
Nc1cccc2c1CN(C1CCC(=O)NC1=O)C2=O (stereo not given) | -3.48% | –
OC[C@H]1O[C@@H](n2cnc3c(=S)nc[nH]c32)[C@H](O)[C@@H]1O | 0.0449% | –
CCCCCCC(C)(C)C(=O)O | 2.77% [at 115 µM] | –

Structure (SMILES) | activity change, negative = inhibition | Potency
O=C1c2ccccc2C(=O)C1c1ccc(Br)cc1 | – | 3.47 µM (active)
CC(=O)Nc1ccc(C)cc1C | 1.84% [at 115 µM] | –
CCC(=O)OC | 0.616% [at 115 µM] | –
OC1(c2ccccc2)CCNCC1 | 8.1% | –
C[C@]12CC[C@@H]3c4ccc(O)cc4CC[C@H]3[C@@H]1CC[C@@H]2OC(=O)CCC1CCCC1 | – | inactive
CN1C[C@H](C(=O)N[C@]2(C)O[C@@]3(O)[C@@H]4CCCN4C(=O)[C@H](Cc4ccccc4)N3C2=O)C[C@@H]2c3cccc4[nH]cc(c34)C[C@H]21 | -6.26% | –
CCCCCCCC/C=C\CCCCCCCCCCCC(=O)O | 1.54% [at 115 µM] | –
COc1cc(C(=O)NCCCCCC(=O)O)cc(OC)c1OC | -0.712% | –
CCOC(=O)c1ccc(OCCN2C[C@H](O)[C@@H](O)[C@H](O)[C@H]2CO)cc1 | 0.514% | –
CCN(CC)CCNC(=O)COc1ccc(OC)cc1 | -0.652% | –
CC(CN(C)C)C(C)(O)Cc1ccc(Cl)cc1 (stereo not given) | -4.34% | –
CN1C(=O)N(c2ccccc2Br)Cc2cnc(Nc3ccc4c(c3)OCC(CO)O4)nc21 (stereo not given) | – | 20 µM (active)
CC[N+](CC)(CCNC(=O)C(=O)NCC[N+](CC)(CC)Cc1ccccc1Cl)Cc1ccccc1Cl | -0.929% | –
O=c1cc(-c2ccccc2)oc2cc(O)cc(O)c12 | – | 2.52 µM (active)
CN(C)CCN1C(=O)c2ccccc2N(C)c2ccccc21 | -1.58% | –
Cc1cc(C)cc(N)c1 | -1.76% [at 115 µM] | –
c1ccc(C[n+]2cccc3ccccc32)cc1 | 0.808% [at 115 µM] | –
Nc1ncnc2c1ncn2[C@H]1CC[C@@H](CO)O1 | 0.0787% [at 115 µM] | –
Cc1ccc(C(C)(C)O)cc1 | 5.36% [at 115 µM] | –
NC1[C@H]2CN(c3nc4c(cc3F)c(=O)c(C(=O)O)cn4-c3ccc(F)cc3F)C[C@@H]12 (stereo not given in full) | 7.17% | –
